Data from PubChem BioAssay (NCATS).
Records with an inconclusive call do not appear. Active and inactive are the calls of the source. Calls follow the shape of the dose curve; as a rule, active = well fitted inhibition curve with a large enough effect; inconclusive = small, poorly fitted or top-dose-only effect; inactive = no such curve, though single readings can be large or run the other way.

Target: Tumor susceptibility gene 101 protein (Homo sapiens) (UniProt Q99816)
Experiment: qHTS Assay for Iinhibitors of HIV-1 Budding by Blocking the Interaction of PTAP/TSG101: Hit Validation (AID 651600); also: nearly all actives have a fitted effect of over 70% in size; also: potency is read from the fitted curve at half-maximal effect
Conditions: PTAP peptide/TSG101 UEV interaction, biochemical assay; series mostly up to 57.5 µM
Outline: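 Measuring PTAP–Tsg101 interaction by FP: protein at 10 uM and fluorescent peptide at 50 nM (final), buffer 10 mM HEPES pH 7.5 with 0.15 M NaCl, 3 mM EDTA, 0.1 mM TCEP, 0.01% Tween 20; 20 min incubation, r.t.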

Tumor susceptibility gene 101 protein (Homo sapiens), sequence (Q99816 whole entry, looked up): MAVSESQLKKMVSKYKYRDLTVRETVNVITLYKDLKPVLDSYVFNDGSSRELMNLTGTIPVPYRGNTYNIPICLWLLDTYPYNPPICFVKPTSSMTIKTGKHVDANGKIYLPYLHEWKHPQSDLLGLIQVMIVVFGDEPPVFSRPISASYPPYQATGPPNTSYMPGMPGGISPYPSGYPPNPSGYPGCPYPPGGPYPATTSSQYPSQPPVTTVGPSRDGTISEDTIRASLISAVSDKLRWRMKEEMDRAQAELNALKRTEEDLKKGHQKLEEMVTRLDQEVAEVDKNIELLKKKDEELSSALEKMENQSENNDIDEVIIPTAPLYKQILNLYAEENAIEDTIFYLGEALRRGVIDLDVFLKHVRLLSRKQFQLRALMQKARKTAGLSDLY

Potency, inactive:
O=C(C1=NN(c2ccccc2)C2C(=O)N(c3ccccc3)C(=O)C12)c1ccccc1 (stereo not drawn), CC(=Nc1ccc(C)cc1C)c1sc2ccccc2c1O

Potency, active:
CCSc1nnc(-c2sc3nnc(-c4ccccc4)c(-c4ccccc4)c3c2N)o1 25.9 µM, CCCCNc1ccc2c3c(cccc13)C(=O)N(CCCC)C2=O 4.11 µM

Target: Rap guanine nucleotide exchange factor 3 (Homo sapiens) (UniProt O95398)
Experiment: Confirmatory qHTS for antagonist of cAMP-regulated guanine nucleotide exchange factor 3 (EPAC1) (AID 1645880); also: nearly all actives have a fitted effect of over 55% in size
Conditions: EPAC1 Rap1B-BODIPY-GDP exchange, fluorescence; activity, negative = inhibition: at 115 µM (top of the series)
Outline: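 Nucleotide exchange uses 100 nM EPAC1, 250 nM RAP1B-BODIPY-GDP and 50 uM GDP, with compounds in a concentration-titration series. After 5 min at room temperature, fluorescence (480 nm ex/540 nm em) is read every 5 min for 30 min. Data are normalized to control ATA and DMSO.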

Rap guanine nucleotide exchange factor 3 (Homo sapiens), sequence (O95398 whole entry, looked up): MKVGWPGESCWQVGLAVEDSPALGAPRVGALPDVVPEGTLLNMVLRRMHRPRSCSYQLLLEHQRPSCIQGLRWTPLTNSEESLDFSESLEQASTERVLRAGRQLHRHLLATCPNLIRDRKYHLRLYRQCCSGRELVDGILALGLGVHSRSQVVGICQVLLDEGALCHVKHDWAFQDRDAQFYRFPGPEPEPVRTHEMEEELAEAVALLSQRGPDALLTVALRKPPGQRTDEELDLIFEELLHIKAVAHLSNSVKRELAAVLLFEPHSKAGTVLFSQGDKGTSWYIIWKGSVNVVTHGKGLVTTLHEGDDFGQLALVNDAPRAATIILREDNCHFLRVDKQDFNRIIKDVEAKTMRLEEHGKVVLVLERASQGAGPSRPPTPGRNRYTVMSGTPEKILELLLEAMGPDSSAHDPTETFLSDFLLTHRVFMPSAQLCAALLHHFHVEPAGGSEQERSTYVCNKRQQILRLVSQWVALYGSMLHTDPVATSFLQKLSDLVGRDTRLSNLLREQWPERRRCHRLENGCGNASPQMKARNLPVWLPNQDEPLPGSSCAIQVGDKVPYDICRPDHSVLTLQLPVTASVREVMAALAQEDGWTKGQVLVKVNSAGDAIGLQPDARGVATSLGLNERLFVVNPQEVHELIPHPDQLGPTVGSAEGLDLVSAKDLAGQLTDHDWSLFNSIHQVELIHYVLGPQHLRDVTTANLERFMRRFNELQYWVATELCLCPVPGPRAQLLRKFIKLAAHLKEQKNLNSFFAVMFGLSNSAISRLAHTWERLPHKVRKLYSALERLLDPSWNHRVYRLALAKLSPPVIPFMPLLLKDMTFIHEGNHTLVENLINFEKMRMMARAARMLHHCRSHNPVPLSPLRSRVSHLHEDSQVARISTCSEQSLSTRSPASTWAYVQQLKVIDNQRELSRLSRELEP

Potency, inactive:
COC(=O)CCc1nc2cc(Cl)ccc2n(Cc2ccccc2)c1=O, COC(=O)C1=NN(c2ccc(C)cc2)C2(S1)SC(C(C)=O)=C(C)N2c1ccccc1 (stereo not drawn), Cc1ccc(NC(=O)CSc2nnc(-c3cc4occc4n3C)n2-c2ccccc2C)c(Cl)c1, CC(=O)Nc1ccc(Nc2c3c4c(cccc4n(C)c2=O)C(=O)c2ccccc2-3)cc1, O=C1c2ccccc2-c2onc3c(Br)cc(NC4CCCCC4)c1c23, CCCN1CC=C2C(C#N)=C(N)C(C#N)(C#N)C(c3cccc(OC)c3OC)C2C1 (stereo not drawn), O=C(NCCOc1ccc(F)cc1)c1ccccc1SCc1ccccc1, CCSc1nnc(-c2sc3nnc(-c4ccccc4)c(-c4ccccc4)c3c2N)o1, CCCN(CCC)c1ccc(/C=C/c2ccnc3ccccc23)cc1, COCc1c(C(=O)N2CCc3ccccc32)oc2ccccc12, CC(=O)/C(=N\Nc1ccccc1)Sc1cccc2cccnc12, COc1ccc2c(c1)C(=O)CCC2c1ccccc1 (stereo not drawn), N#CC(C#N)=C1C=C2C=C(N3CCCCCC3)CCC2CC1 (stereo not drawn), Cc1ccccc1C(=O)O/N=C(\c1ccccc1)c1ccccn1
